A short description of experiment [1]: antimalarial activity against Dd2 strain (AID 2302;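 active means growth inhibition above 50% at the single 2 µM test dose, taken to imply half-maximal potency below 2 µM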;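 further: 0% = DMSO untreated growth and 100% = chloroquine plus artemisinin killed control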). Particulars: P. falciparum Dd2 in RBCs, LDH growth readout, 72 h; at 2 µM; active compounds read high.
Experiment [2] in a line: human hepatoma cell viability loss – ATP luminescence, cytotoxicity control for P. falciparum antimalarial project, primary screen (AID 2303;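 active means inhibition above 50%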;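 further: 0% = DMSO wells and 100% = digitonin-killed cells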). Particulars: HepG2 viability, 24-48 h, at 10 µM, active compounds read high.
Experiment [3] deals with L-lactate dehydrogenase (Plasmodium falciparum (isolate CDC / Honduras)) (UniProt Q27743). As to the kind of experiment: PfLDH activity inhibition – cell lysate, 3D7 strain, counter-screen for P. falciparum growth inhibition project (AID 2304).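 Further: 0% = vehicle and 100% = reference inhibitor.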 Particulars: P. falciparum 3D7 crude extract, LDH APAD/NBT absorbance; at 2 µM; active compounds read high.
L-lactate dehydrogenase (Plasmodium falciparum (isolate CDC / Honduras)), sequence (Q27743 whole entry, looked up): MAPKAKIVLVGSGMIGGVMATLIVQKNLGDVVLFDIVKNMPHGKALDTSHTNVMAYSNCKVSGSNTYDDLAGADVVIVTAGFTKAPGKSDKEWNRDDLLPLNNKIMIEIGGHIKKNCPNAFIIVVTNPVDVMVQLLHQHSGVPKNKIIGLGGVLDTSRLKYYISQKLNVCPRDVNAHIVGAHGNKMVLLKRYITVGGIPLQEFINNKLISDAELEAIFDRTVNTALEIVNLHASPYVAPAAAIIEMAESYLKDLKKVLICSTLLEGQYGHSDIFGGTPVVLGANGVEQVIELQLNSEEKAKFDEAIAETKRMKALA
Experiment [4] can be described thus: inhibition of 3D7 malaria parasite growth – strain 3D7 (AID 2306).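 Further: 0% = DMSO wells and 100% = chloroquine plus artemisinin control wells.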 The settings on record: P. falciparum 3D7 erythrocytic growth, LDH absorbance, 72 h; at 2 µM; active compounds read high.
The target in experiment [5] is Calcium-dependent protein kinase 1 (Plasmodium falciparum (isolate 3D7)) (UniProt P62344). Description: PfCDPK1 kinase inhibitors, biochemical, TCAMS library (AID 1159585; cut-off not given, nearly all actives have IC50 up to about 0.98 µM;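 further: inhibitors leave more ATP so luminescence rises with inhibition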). The settings on record: recombinant PfCDPK1, Kinase-Glo ATP depletion luminescence. For orientation: In Kinase-Glo more light means more ATP remaining.
Calcium-dependent protein kinase 1 (Plasmodium falciparum (isolate 3D7)), sequence (P62344 whole entry, looked up): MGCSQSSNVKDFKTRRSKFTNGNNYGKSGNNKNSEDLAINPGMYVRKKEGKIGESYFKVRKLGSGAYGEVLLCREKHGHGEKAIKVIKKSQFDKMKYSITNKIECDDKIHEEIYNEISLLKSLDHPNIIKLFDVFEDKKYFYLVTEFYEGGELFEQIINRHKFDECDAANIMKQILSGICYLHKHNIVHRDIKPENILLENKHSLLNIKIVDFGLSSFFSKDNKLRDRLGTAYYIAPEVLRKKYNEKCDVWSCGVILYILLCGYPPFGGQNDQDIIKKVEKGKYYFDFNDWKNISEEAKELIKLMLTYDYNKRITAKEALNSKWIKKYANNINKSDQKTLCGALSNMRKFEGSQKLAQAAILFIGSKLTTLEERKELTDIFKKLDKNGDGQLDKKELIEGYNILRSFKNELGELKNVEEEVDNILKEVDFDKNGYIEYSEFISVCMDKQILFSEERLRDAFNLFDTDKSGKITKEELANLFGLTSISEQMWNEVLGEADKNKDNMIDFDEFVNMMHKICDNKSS
The target in experiment [6] is Plasmodium falciparum protein kinase 6 (PK6, PF3D7_1337100) (UniProt Q8IDW1). As to the kind of experiment: PfPK6 kinase inhibitors, biochemical, TCAMS library (AID 1159586). Particulars: recombinant PfPK6, Kinase-Glo ATP depletion luminescence.
Plasmodium falciparum protein kinase 6 (PK6, PF3D7_1337100), sequence (Q8IDW1 1-305): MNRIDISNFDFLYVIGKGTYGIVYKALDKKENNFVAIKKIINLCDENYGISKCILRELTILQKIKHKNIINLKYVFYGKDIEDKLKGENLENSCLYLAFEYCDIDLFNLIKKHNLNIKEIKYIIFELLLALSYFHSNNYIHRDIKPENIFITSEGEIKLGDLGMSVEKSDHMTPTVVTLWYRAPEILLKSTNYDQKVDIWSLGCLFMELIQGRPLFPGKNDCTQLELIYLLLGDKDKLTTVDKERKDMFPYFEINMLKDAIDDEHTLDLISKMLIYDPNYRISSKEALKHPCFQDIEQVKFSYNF
Experiment [7] addresses Protein kinase 7 (PK7), Plasmodium falciparum 3D7 (PF3D7_0213400) (UniProt Q7YTF7). Description: inhibition of Plasmodium PK7 catalytic activity – biochemical, TCAMS antimalarial set, Kinase-Glo luminescence (AID 1159587). The settings on record: recombinant PfPK7, Kinase-Glo ATP depletion luminescence.
In experiment [8] the target is Calcium-dependent protein kinase 4 (Plasmodium falciparum (isolate 3D7)) (UniProt Q8IBS5). Description: PfCDPK4 kinase inhibitors, biochemical, TCAMS library (AID 1159588; cut-off not given, nearly all actives have IC50 up to about 0.91 µM). The settings on record: recombinant PfCDPK4, Kinase-Glo ATP depletion luminescence.
Calcium-dependent protein kinase 4 (Plasmodium falciparum (isolate 3D7)), sequence (Q8IBS5 whole entry, looked up): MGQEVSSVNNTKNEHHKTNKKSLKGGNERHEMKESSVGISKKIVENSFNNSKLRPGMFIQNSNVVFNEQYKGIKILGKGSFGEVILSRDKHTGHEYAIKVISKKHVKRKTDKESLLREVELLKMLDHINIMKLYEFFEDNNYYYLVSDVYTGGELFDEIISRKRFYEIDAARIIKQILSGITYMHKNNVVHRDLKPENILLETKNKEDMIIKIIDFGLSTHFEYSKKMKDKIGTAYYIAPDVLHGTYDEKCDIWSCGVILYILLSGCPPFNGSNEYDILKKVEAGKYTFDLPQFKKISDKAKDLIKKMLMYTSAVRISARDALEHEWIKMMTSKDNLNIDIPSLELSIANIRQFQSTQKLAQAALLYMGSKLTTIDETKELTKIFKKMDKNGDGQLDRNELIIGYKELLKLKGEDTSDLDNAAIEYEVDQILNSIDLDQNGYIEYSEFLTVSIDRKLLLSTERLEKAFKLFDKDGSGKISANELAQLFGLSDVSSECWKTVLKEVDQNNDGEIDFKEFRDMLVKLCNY

For 20 molecules, growth inhibition, inhibition and outcome results are on record in PubChem BioAssay.

A number with no mark means an inactive call. For some of these results: Measured potencies and affinities stand elsewhere. Activity calls are given as the source filed them. Unless noted, how the calls were made is not given here. Residues, ends and D or L forms follow the SMILES beside them. *: point of attachment. Boc = CC(C)(C)OC(=O)*

Protein kinase 7 (PK7), Plasmodium falciparum 3D7 (PF3D7_0213400), sequence (Q7YTF7 1-343): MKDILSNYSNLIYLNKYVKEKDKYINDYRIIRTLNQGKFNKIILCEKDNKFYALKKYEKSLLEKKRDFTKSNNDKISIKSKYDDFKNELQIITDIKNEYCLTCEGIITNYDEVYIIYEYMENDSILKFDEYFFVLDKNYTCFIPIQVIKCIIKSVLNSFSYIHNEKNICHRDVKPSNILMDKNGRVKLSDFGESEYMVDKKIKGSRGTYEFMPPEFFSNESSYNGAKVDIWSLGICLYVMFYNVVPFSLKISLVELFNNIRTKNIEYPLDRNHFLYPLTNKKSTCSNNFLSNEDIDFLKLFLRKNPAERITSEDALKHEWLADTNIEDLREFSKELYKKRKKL

The term inhibition denotes the relative decrease from the control value, in per cent. For `Cc1nc2nc(N)nc(N)c2c(C)c1Cc1ccc(C#N)cc1`, the growth inhibition in experiment [1] is 4%; in experiment [4] it was 96% (active). Also, the inhibition in experiment [2] is 69% (active); in experiment [3], 1%. Further, the result in experiment [5], in experiment [6], in experiment [7] and in experiment [8] was inactive.
For the molecule `O=C(NC1CCCC1)c1ccc(N2CCC(NCc3cc4cc(Cl)ccc4[nH]3)CC2)cc1`, the growth inhibition in experiment [1] is -10%; in experiment [4] it was 91% (active). Besides, the figures for the inhibition in experiment [2] and in experiment [3] were 21% and -2%, respectively. Also, the outcome in experiment [5], in experiment [6], in experiment [7] and in experiment [8] was inactive.
With `C=CCN1CCC(N(Cc2cccc(Oc3ccccc3)c2)C(=O)C(c2ccccc2)c2ccccc2)CC1`, the values for the growth inhibition in experiment [1] and in experiment [4] were 79% (active) and 87% (active), respectively. Besides, the inhibition in experiment [2] was 7%; in experiment [3], -5%. Also, the outcome in experiment [5], in experiment [6], in experiment [7] and in experiment [8] was inactive.
On to `COc1ccc(NC(=O)Nc2ccc(-c3ccccc3)cc2Cl)cc1N1CCN(C)CC1`, for which the growth inhibition is 30% in experiment [1] and 90% (active) in experiment [4]. In addition, the inhibition in experiment [2] was 40%; in experiment [3], 0%. Besides, the outcome in experiment [5], in experiment [6], in experiment [7] and in experiment [8] was inactive.
Regarding `CC(C)N1CCN(c2ccc(OCCCCN3CCN(c4cccc(Cl)c4Cl)CC3)cc2Cl)CC1`, the figures for the growth inhibition in experiment [1] and in experiment [4] were 34% and 89% (active), respectively. In addition, the inhibition in experiment [2] was 63% (active); in experiment [3], -1%. The outcome in experiment [5], in experiment [6], in experiment [7] and in experiment [8] was inactive.
In the case of `CC[C@H](NC(=O)c1c(CN2CCC(N3CCCCC3)CC2)c(-c2ccccc2)nc2c(Cl)c(O)ccc12)c1ccccc1`, the growth inhibition in experiment [1] is 66% (active); in experiment [4], 101% (active). The figures for the inhibition in experiment [2] and in experiment [3] were -1% and -3%, respectively. Further, the outcome in experiment [5], in experiment [6], in experiment [7] and in experiment [8] was inactive.
For the molecule `COc1cccc(C(O)CNc2ccnc(Nc3cccc(-c4csc(C)n4)c3)n2)c1` (stereo not given), the growth inhibition is 73% (active) in experiment [1] and 99% (active) in experiment [4]. Besides, the inhibition is 38% in experiment [2] and -8% in experiment [3]. The result in experiment [5], in experiment [6], in experiment [7] and in experiment [8] was inactive.
`Cc1cccc(-c2ccc(CNC3CCN(CC4Cn5c(=O)ccc6ccc(F)c4c65)CC3)cn2)c1` (stereo not given): the growth inhibition in experiment [1] is 2%; in experiment [4], 90% (active). Also, the inhibition in experiment [2] and in experiment [3] was -2% throughout. In addition, the outcome in experiment [5], in experiment [6], in experiment [7] and in experiment [8] was inactive.
On to `COc1cc2c(cc1C(F)(F)F)N(C(=O)Nc1cccc(-c3ccc(CN(C)C)cc3)c1)CC2`, for which the growth inhibition in experiment [1] is 93% (active); in experiment [4], 101% (active). Also, the inhibition in experiment [2] is 95% (active); in experiment [3], 1%. Besides, the result in experiment [5], in experiment [6], in experiment [7] and in experiment [8] was inactive.
Take `COc1ccccc1C1CCN(C2CCC(NC(=O)c3cc4cc(C(C)C)ccc4[nH]3)CC2)CC1` (stereo not given): the figures for the growth inhibition in experiment [1] and in experiment [4] were 98% (active) and 101% (active), respectively. Moreover, the figures for the inhibition in experiment [2] and in experiment [3] were 100% (active) and -4%, respectively. Further, the outcome in experiment [5], in experiment [6], in experiment [7] and in experiment [8] was inactive.
Consider `COC(=O)CC[C@H](NC(=O)[C@H](C)NC(=O)OC(C)(C)C)C(=O)OC` (Boc-Ala-Glu(OMe)-OMe), for which the figures for the growth inhibition in experiment [1] and in experiment [4] were 0% and 95% (active), respectively. The inhibition in experiment [2] is 12%; in experiment [3] it was -2%. For the same molecule, the outcome in experiment [5], in experiment [6], in experiment [7] and in experiment [8] was inactive.
With `O=C(Nc1ccc(F)cc1)N1CCCN(c2ccnc3cc(Cl)ccc23)CC1`, the results for the growth inhibition in experiment [1] and in experiment [4] were 16% and 97% (active), respectively. The inhibition in experiment [2] was 7%; in experiment [3], -1%. For the same molecule, the result in experiment [5], in experiment [6], in experiment [7] and in experiment [8] was inactive.
Consider `O=C(c1cccc(-c2cccc(-c3nc4ccccc4[nH]3)c2)c1)N1CCCCC1CN1CCC(O)C1` (stereo not given), for which the growth inhibition in experiment [1] was 56% (active); in experiment [4] it was 100% (active). The inhibition in experiment [2] is 66% (active); in experiment [3], 2%. Also, the result in experiment [5], in experiment [6], in experiment [7] and in experiment [8] was inactive.
For `Cc1cc(N2CCC(NS(=O)(=O)c3ccc(F)cc3)CC2)nc(Nc2cccc(C#N)c2)n1`, the growth inhibition in experiment [1] was 65% (active); in experiment [4], 97% (active). The inhibition is 20% in experiment [2] and -4% in experiment [3]. Besides, the result in experiment [5], in experiment [6], in experiment [7] and in experiment [8] was inactive.
On to `CC(C)N1CCN(C(=O)c2ccc(CNCCCN3CCN(c4ccccc4C(F)(F)F)CC3)s2)CC1`, for which the results for the growth inhibition in experiment [1] and in experiment [4] were 42% and 98% (active), respectively. The inhibition in experiment [2] was 32%; in experiment [3], -7%. Besides, the outcome in experiment [5], in experiment [6], in experiment [7] and in experiment [8] was inactive.
As for `Cc1cccc2[nH]c(-c3cccc(-c4cccc(CNC(C)C)c4)c3)nc12`, the growth inhibition in experiment [1] is 98% (active); in experiment [4], 102% (active). The inhibition in experiment [2] was 29%; in experiment [3], -4%. In addition, the result in experiment [5], in experiment [6], in experiment [7] and in experiment [8] was inactive.
Consider `Cn1c(-c2ccccc2)cc2c3c(=O)cc(C(F)(F)F)[nH]c3ccc21`, for which the growth inhibition in experiment [1] was 49%; in experiment [4] it was 95% (active). In addition, the inhibition is 21% in experiment [2] and -1% in experiment [3]. Further, the outcome in experiment [5], in experiment [6], in experiment [7] and in experiment [8] was inactive.
`Cc1cccc2[nH]c(-c3ccc(-c4cccc(CN5CCC(CO)CC5)c4)s3)nc12`: the growth inhibition is 61% (active) in experiment [1] and 99% (active) in experiment [4]. The inhibition in experiment [2] was 20%; in experiment [3], -8%. Also, the result in experiment [5], in experiment [6], in experiment [7] and in experiment [8] was inactive.
On to `CN1CCN(c2ccnc3ccc(NC(=O)Nc4ccc(-c5ccncc5)c(C(F)(F)F)c4)cc23)CC1`, for which the growth inhibition in experiment [1] and in experiment [4] was 99% (active) throughout. For the same molecule, the results for the inhibition in experiment [2] and in experiment [3] were 12% and 6%, respectively. Moreover, the result in experiment [5], in experiment [6], in experiment [7] and in experiment [8] was inactive.
As to `CC[C@H]1CN2CCc3cc(OC)c(OC)cc3[C@@H]2C[C@@H]1CC1=NCCc2c1[nH]c1ccc(OCc3ccccc3)cc21`, the growth inhibition in experiment [1] was 89% (active); in experiment [4], 101% (active). Besides, the inhibition is 57% (active) in experiment [2] and -2% in experiment [3]. Moreover, the outcome in experiment [5], in experiment [6], in experiment [7] and in experiment [8] was inactive.
